KCNQ2 block = rat KCNQ2 potassium channel inhibitors, primary screen, cell-based, CHO-K1, FluxOR thallium flux, B-score. 20 min; hits give low values. AID 2156, 2009. Potassium voltage-gated channel subfamily KQT member 2 (Rattus norvegicus), O88943. hit rate 1.1% among 310,000. B-score at 10 µM;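 active = fluorescence ratio B-score at most minus 3 library SDs, with starting brightness B-score within 2 library SDs, cut at about -5.5 in these data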
Target sequence (O88943 whole entry, looked up): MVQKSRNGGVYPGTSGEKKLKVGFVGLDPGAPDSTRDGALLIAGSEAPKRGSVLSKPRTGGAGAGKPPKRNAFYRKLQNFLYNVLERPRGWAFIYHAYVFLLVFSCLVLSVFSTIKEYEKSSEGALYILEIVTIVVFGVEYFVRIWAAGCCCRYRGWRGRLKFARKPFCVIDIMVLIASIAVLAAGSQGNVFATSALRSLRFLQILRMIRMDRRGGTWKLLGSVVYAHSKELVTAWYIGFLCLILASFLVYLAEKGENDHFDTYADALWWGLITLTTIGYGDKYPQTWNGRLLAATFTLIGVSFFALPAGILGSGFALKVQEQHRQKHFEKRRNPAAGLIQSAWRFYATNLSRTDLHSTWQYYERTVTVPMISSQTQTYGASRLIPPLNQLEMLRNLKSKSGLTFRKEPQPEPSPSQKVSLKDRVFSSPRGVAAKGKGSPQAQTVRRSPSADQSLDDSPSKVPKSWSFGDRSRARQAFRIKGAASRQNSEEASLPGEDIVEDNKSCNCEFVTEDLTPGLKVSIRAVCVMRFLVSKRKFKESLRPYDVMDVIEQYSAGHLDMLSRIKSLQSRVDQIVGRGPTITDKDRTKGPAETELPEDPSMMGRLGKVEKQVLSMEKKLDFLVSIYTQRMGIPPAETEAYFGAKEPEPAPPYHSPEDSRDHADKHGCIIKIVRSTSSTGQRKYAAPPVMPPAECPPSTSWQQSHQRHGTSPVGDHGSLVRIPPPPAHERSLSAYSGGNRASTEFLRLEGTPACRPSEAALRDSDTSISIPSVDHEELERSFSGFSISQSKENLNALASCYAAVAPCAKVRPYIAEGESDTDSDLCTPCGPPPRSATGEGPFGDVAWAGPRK
KCNQ2 enhance = potentiators of rat KCNQ2 potassium channel. Potassium voltage-gated channel subfamily KQT member 2 (Rattus norvegicus), O88943. CHO-K1 KCNQ2, FluxOR thallium flux fluorescence; hits give high values. B-score at 10 µM. hit rate 0.54% among 310,000. AID 2239, 2010;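 active = fluorescence ratio B-score at least 3 SD of library B-scores, with initial fluorescence B-score within 3 of them, cut at about 5.3 in these data; same plate scores as AID 2156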;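 note: B-score of peak minus minimum over baseline fluorescence ratio after K+ and Tl+ stimulus; positive B-score means potentiation of KCNQ2 with more thallium influx and brighter signal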
The depositor's hits bear a star; i = inactive; . = not tested or not shown. Compounds with a hit are over-represented: about 1.6% of the library has one in this group of screens.

SMILES	KCNQ2 block	KCNQ2 enhance
COc1cccc(C(=O)NCC(c2ccco2)N2CCc3ccccc3C2)c1 (configuration not stated)	i	.
Cc1cccc(OCCCOc2cccc3cccnc23)c1C	i	.
COc1ccc(NC(=O)c2ccc(N3C(=O)C4CC=C(C)CC4C3=O)cc2)c(OC)c1 (configuration not stated)	i	0.48
Cc1ccc(OCC(=O)N2N=C(c3ccc(Cl)cc3)CC2c2ccco2)c([N+](=O)[O-])n1 (configuration not stated)	-8.3*	-8.3
CO/N=C(\Cn1ncc(NC2CCCCC2)c(Br)c1=O)c1ccc(Cl)cc1	-6.2*	-6.2
CC(C)OP(=O)(OC(C)C)C(NC(=O)c1ccc(Br)cc1)c1ccccc1 (configuration not stated)	-8*	-8
Cc1cccc(NC(=O)c2nc(-c3ccccc3)n(-c3ccccc3)n2)c1C	-8.2*	-8.2
COC(=O)Cn1c(=O)c2c(nc(Br)n2Cc2ccccc2Cl)n(C)c1=O	-5.8*	-5.8
COC(=O)c1ccc(C(=O)NC2CCCc3c2cnn3-c2ccc(C)c(C)c2)cc1 (configuration not stated)	i	.
C=CCn1c(NS(=O)(=O)c2ccccc2)c(S(=O)(=O)c2ccc(C)cc2)c2nc3ccccc3nc21	i	.
Cc1onc(-c2ccc3c(c2)OCO3)c1-c1ccc2[nH]ccc2c1	-7.9*	-7.9
O=C(Nc1nc(-c2ccc(Cl)cc2Cl)cs1)c1ccc(OCC2CCCO2)cc1 (configuration not stated)	i	.
O=C(c1ccco1)N1CCCN(Cc2nc(-c3ccc4c(c3)OCO4)no2)CC1	i	1.6
COc1ccccc1-n1c(SCC(=O)NCc2ccc3c(c2)OCO3)nc2cc([N+](=O)[O-])ccc21	i	.
CN1CCOc2ccc(S(=O)(=O)NCCc3ccc(Cl)cc3)cc21	-6.7*	-6.7
CCOC(=O)CNc1c(-c2ccc(O)cc2)nc2ccc(Cl)cn12	-5.7*	-5.7
COc1ccc(OC)c(C(c2nnnn2Cc2ccco2)N2CCN(C)CC2)c1 (configuration not stated)	i	.
Cc1sc2ncnc(SCC(=O)N3CCCCC3)c2c1C	i	2.5
COc1ccc(NC(=O)c2nc[nH]c2C(=O)N[C@@H](C)c2ccccc2)cc1	i	.
O=C(Cc1ccccc1)N/N=C/c1cccn1-c1ccc([N+](=O)[O-])cc1	i	.
Cc1csc(-c2coc3cc(O)cc(C)c3c2=O)n1	i	1.5
CC(=O)C(N=Nc1ccccc1)(Sc1nnc(-c2ccccc2)n1-c1ccccc1)C(C)=O	i	.
Cc1ccc(CNCC(O)(c2ccc(F)cc2)c2ccc(F)cc2)cc1	i	.
CC12CCC(=O)N1C(C(=O)Nc1nc3ccc(S(C)(=O)=O)cc3s1)CS2 (configuration not stated)	i	0.59
CN(C)c1nc(SCC(=O)Nc2ccccc2)nc(N2CCOCC2)n1	i	6.4*
SMILES	KCNQ2 block	KCNQ2 enhance
CC(=O)N1c2ccc3ccccc3c2C(C)CC12CCCCC2 (configuration not stated)	-6.6*	-6.6
CC(C)CCNC(=O)COc1cccc2c1OC(C)(C)C2	i	0.68
CCOC(=O)c1cnc2c(OC)cccc2c1N1CCN(c2ccc(OC)cc2)CC1	i	.
Cc1cccc(OC(=O)Cn2c(C(F)(F)F)nc3ccccc32)c1	i	0.08
CC(=O)c1cnc2c(-c3ccc(Cl)cc3)c(C)nn2c1C	-5.8*	-5.8
O=C(NCc1ccccc1)C(c1cccs1)N(Cc1cccs1)C(=O)c1cnccn1 (configuration not stated)	-6*	-6
Cc1cc(CN(C)C(=O)C2CCC(=O)N(CCc3ccccc3)C2)n[nH]1 (configuration not stated)	i	.
CC1CC(C)CN(c2ccc(C(=O)OCC(=O)NC3CCCc4ccccc43)cc2[N+](=O)[O-])C1 (configuration not stated)	-7.8*	-7.8
O=c1c2cnn(-c3ccccc3)c2nc(-c2cccs2)n1-c1ccc(Cl)cc1	i	.
O=Nc1c(O)n(Cc2cccc(Cl)c2)c2ccccc12	i	.
Cc1ccc(CNS(=O)(=O)NCc2ccc(Cl)cc2)cc1	i	1.1
Cc1cccc(OCC(=O)Nc2ccccc2C(F)(F)F)c1	i	.
CCCCCn1c(Sc2nc3ccccc3s2)nc2c1c(=O)[nH]c(=O)n2C	i	.
CCOC(=O)c1c(NC(=O)/C=C\C(=O)O)sc(C)c1-c1ccccc1	i	0.68
COC(=O)c1c(NC(=O)CCc2ccc(C)o2)sc(C)c1C	-5.9*	-5.9
Cc1cccc(N(C)S(=O)(=O)c2ccc(-c3cnc(C4CC4)o3)cc2)c1	-9.9*	-9.9
Cc1ccc(O)c(/C=N/NC(=O)CN2CCCC2)c1	i	.
Cc1oc2c(c1C(=O)c1ccccc1)C(=O)C(=O)c1ccccc1-2	-7.2*	-7.2
COc1ccc(NC(=O)c2cccc(N3C(=O)NC4CC3(C)Oc3ccccc34)c2)cc1 (configuration not stated)	i	.
CCCCN(CCCC)CCNC(=O)CSCc1ccc(C)cc1	i	0.98
O=C1CC(N(O)c2ccccc2)C(=O)N1Cc1ccccc1 (configuration not stated)	i	0.07
Cc1ccc(Cl)cc1NC(=O)C1C2CCC(O2)C1C(=O)O (configuration not stated)	i	.
COc1ccc(N(C(=O)C(C)C)S(=O)(=O)c2cccs2)cc1	i	.
CCCCCCn1cc(C(=O)O)c(=O)c2ccccc21	i	.
CC(=O)Nc1ccc(NC(=O)c2ccc(NS(=O)(=O)c3cc(C(C)(C)C)ccc3C)cc2)cc1	i	1.1
SMILES	KCNQ2 block	KCNQ2 enhance
Cc1ccc(NC(=O)NC2CCCc3ccccc32)cc1 (configuration not stated)	-5.8*	-5.8
CCCN(CC(=O)Nc1ccccc1C)C(=O)C1CCN(c2ncnc3sc(C)c(C)c23)CC1	-6.8*	-6.8
COc1ccc(Nc2nc(N3CCCCC3)nc(N3CCCCC3)n2)c(OC)c1	i	.
COc1ccc(NC(=O)CN(C)C(=O)c2cc(-c3ccccc3)nc3ccccc23)cc1	i	.
CCOc1ccc(CN(C)C(=O)CNC(=O)Cc2cccc3ccccc23)cc1	i	0.11
Cc1cc(C)n(-c2nc3ccccc3nc2NCCc2ccccc2)n1	-7.5*	-7.5
O=[N+]([O-])c1cc(F)c2cccnc2c1O	i	3.6
CC(c1ccco1)N(C(=O)COc1ccc(Cl)cc1Cl)c1ccccn1 (configuration not stated)	-11*	-11
Cc1cc(C(=O)Cn2nc(C(=O)O)c3ccccc3c2=O)c(C)n1C1CC1	i	0.18
CCOC(=O)C(=O)N(Nc1ccc(C)cc1)c1ccc(C)cc1	i	.
FC(F)(F)c1ccccc1/C=N/N1CCN(Cc2ccccc2)CC1	i	.
Cc1ccc(CN(CC(O)COc2cccc3[nH]cc(C)c23)C(C)(C)C)cc1 (configuration not stated)	-6.7*	-6.7
NCC(O)COCCC12CC3CC(CC(C3)C1)C2 (configuration not stated)	i	.
CCc1cc(SC#N)cc(CC)c1NC(=O)CCl	i	5.3*
CCOC(=O)c1c(-c2ccc(-c3ccccc3)cc2)csc1NC(=O)CCN1CCOCC1	i	1.2
Cc1cc(OCC(=O)N2CCN(c3ccccn3)CC2)cc(C)c1Br	-6*	-6

Screens: PubChem, Johns Hopkins Ion Channel Center
